Compounds without any hit were thinned out: in the full panel of roughly 79,000, 15% have a hit. Calls of active or inactive are those of the source. Cut-off read from the data, not from the text of the source: active = growth inhibition above about 70%; inactive = the rest.
Key:
[1] = NCI Yeast Anticancer Drug Screen. Data for the wt2 strain (AID 169);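 note: 0% = growth of vehicle-treated yeast cultures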; details: S. cerevisiae wt2 strain growth inhibition, hits give high values
Summary of the method: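 The panel's yeast strains carry defined changes in DNA repair or cell cycle genes. Each strain is grown with compound, and growth loss is scored relative to vehicle.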

[2] = NCI Yeast Anticancer Drug Screen. Data for the mlh1 strain (AID 171);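 note: 0% = growth of vehicle-treated control cultures of the same strain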; details: S. cerevisiae mlh1 strain growth inhibition, hits give high values
Summary of the method: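 Inhibition values reflect reduced yeast growth in the presence of compound, referenced to vehicle controls, using a strain chosen for its alteration in DNA repair or cell cycle control.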

[3] = NCI Yeast Anticancer Drug Screen. Data for the sgs1 strain (AID 173);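 note: 0% = growth of vehicle-only control cultures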; details: S. cerevisiae sgs1 mutant, hits give high values
Summary of the method: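 Vehicle-treated cultures served as reference for growth inhibition of a yeast strain altered in DNA damage repair or cell cycle control after compound exposure.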

[4] = NCI Yeast Anticancer Drug Screen. Data for the mlh1 rad18 strain (AID 175); details: S. cerevisiae mlh1 rad18 strain growth inhibition, hits give high values
Summary of the method: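 Inhibition values reflect reduced growth of mutant yeast versus vehicle-treated controls following compound exposure; the mutations affect DNA damage repair.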

[5] = NCI Yeast Anticancer Drug Screen. Data for the rad18 strain (AID 177); details: S. cerevisiae rad18 mutant growth inhibition, hits give high values
Summary of the method: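 Steps: expose repair-mutant yeast to compound; measure growth; express as inhibition relative to vehicle control.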

[6] = NCI Yeast Anticancer Drug Screen. Data for the rad52 strain (AID 147);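 note: 0% = growth of vehicle-treated control cultures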; details: S. cerevisiae rad52 mutant growth inhibition, hits give high values
Summary of the method: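 Inhibition of yeast growth, referenced to vehicle controls, was the measured output for a strain with defective DNA damage repair.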

[7] = NCI Yeast Anticancer Drug Screen. Data for the wt1 strain (AID 149);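 note: 0% = growth of vehicle-treated wt1 cultures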; details: S. cerevisiae wt1 strain (SPY 50644) growth inhibition, hits give high values
Summary of the method: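 wt1 yeast, compound-treated; % growth inhibition vs vehicle control.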

[8] = NCI Yeast Anticancer Drug Screen. Data for the rad50EPP+ strain (AID 151);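 note: 0% = growth of vehicle-treated control cultures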; details: S. cerevisiae rad50 mutant strain, hits give high values
Summary of the method: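 Genetically defined yeast (rad50EPP+, DNA damage repair alteration) is grown with compound, and inhibition of growth is expressed relative to vehicle-treated controls.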

[9] = NCI Yeast Anticancer Drug Screen. Data for the mgt1 strain (AID 153); details: S. cerevisiae mgt1 mutant growth inhibition, hits give high values
Summary of the method: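 In the mgt1 strain, test compounds were added and growth inhibition was determined relative to vehicle-treated controls.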

[10] = NCI Yeast Anticancer Drug Screen. Data for the rad50 strain (AID 155);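 note: 0% = growth of vehicle-only cultures of the same strain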; details: S. cerevisiae rad50 strain growth inhibition, hits give high values
Summary of the method: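 Genetically altered yeast (DNA repair pathway); compound treatment; growth inhibition vs vehicle ctrl.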

[11] = NCI Yeast Anticancer Drug Screen. Data for the mec2-1 strain (AID 157); details: S. cerevisiae mec2-1 strain, hits give high values
Summary of the method: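 Each compound was tested on mec2-1 yeast, a strain altered in DNA damage repair or cell cycle control. Growth inhibition is reported relative to vehicle.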

[12] = NCI Yeast Anticancer Drug Screen. Data for the rad14 strain (AID 159);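 note: 0% = growth of vehicle-treated control cultures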; details: S. cerevisiae rad14 strain growth inhibition, hits give high values
Summary of the method: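 Test compounds were applied to a repair-deficient yeast strain. Its growth was then compared with that of cultures given vehicle alone, and inhibition was expressed relative to those controls.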

[13] = NCI Yeast Anticancer Drug Screen. Data for the sgs1 mgt1 strain (AID 161);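 note: 0% = growth of cultures given vehicle only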; details: S. cerevisiae sgs1 mgt1 strain, hits give high values
Summary of the method: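 Mutant yeast exposed to compound; growth scored against vehicle-only wells.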

[14] = NCI Yeast Anticancer Drug Screen. Data for the CLN2oe strain (AID 163);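 note: 0% = growth of vehicle-only control cultures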; details: S. cerevisiae CLN2oe strain, hits give high values
Summary of the method: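 First, the altered yeast strain was treated with each compound; second, its growth was measured; finally, inhibition was derived by comparison with vehicle controls.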

[15] = NCI Yeast Anticancer Drug Screen. Data for the cln2 rad14 strain (AID 165);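 note: 0% = growth equal to vehicle treated cultures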; details: S. cerevisiae cln2 rad14 strain, hits give high values
Summary of the method: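 Test compounds were added to cln2 rad14 yeast cultures; inhibition of growth was then determined by comparison with vehicle treatment.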

[16] = NCI Yeast Anticancer Drug Screen. Data for the bub3 strain (AID 167); details: S. cerevisiae bub3 mutant strain, hits give high values
Summary of the method: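 Yeast carrying a defined mutation is treated with each compound, and growth is compared with that of vehicle-exposed cells to give inhibition.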

[17] = at 5.0 µM (retest, dose inferred, filed as 0.5)
[18] = at 50.0 µM (retest, dose inferred, filed as 5.0)

Measured: growth inhibition

COC(=O)C(=O)c1c(-c2ccc(Cl)c(Cl)c2)[nH]c2[nH]n(-c3ccccc3)c(=O)c2c1=O
inactive: [1]; at 1.2 µM 0% | [1]; at 3.7 µM 5% | [1]; at 11.0 µM 44% | [1]; at 33.0 µM 57% | [1]; at 100.0 µM 56% | [2]; at 1.2 µM -2% | [2]; at 3.7 µM -3% | [2]; at 11.0 µM 36% | [2]; at 33.0 µM 57% | [2]; at 100.0 µM 57% | [3]; at 1.2 µM -1% | [3]; at 3.7 µM -1% | [3]; at 11.0 µM 60% | [3]; at 33.0 µM 61% | [3]; at 100.0 µM 65% | [4]; [17] -7% | [5]; at 1.2 µM -3% | [5]; at 3.7 µM -2% | [5]; at 11.0 µM 3% | [5]; at 33.0 µM 49%
active: [4]; [18] 80% | [4]; at 50.0 µM 94.5% | [5]; at 100.0 µM 77%

O=C1C=CC(=Nc2cccc3c2-c2ccccc2C3=O)O1
active: [6]; at 33.0 µM 97% | [6]; at 100.0 µM 98% | [7]; at 33.0 µM 99% | [7]; at 100.0 µM 99% | [8]; at 33.0 µM 89% | [8]; at 100.0 µM 97% | [9]; at 11.0 µM 71% | [9]; at 33.0 µM 99% | [9]; at 100.0 µM 99% | [10]; at 11.0 µM 79% | [10]; at 33.0 µM 98% | [10]; [18] 99% | [10]; at 50.0 µM 99.5% | [10]; at 100.0 µM 97% | [11]; at 11.0 µM 75% | [11]; at 33.0 µM 99% | [11]; [18] 99% | [11]; at 50.0 µM 99.5% | [11]; at 100.0 µM 99% | [12]; at 11.0 µM 94% | [12]; at 33.0 µM 99% | [12]; at 100.0 µM 98% | [13]; [18] 99% | [13]; at 50.0 µM 99.6% | [14]; at 33.0 µM 99% | [14]; at 100.0 µM 98% | [15]; [18] 99% | [15]; at 50.0 µM 98.7% | [16]; at 11.0 µM 72% | [16]; at 33.0 µM 97% | [16]; [18] 99% | [16]; at 50.0 µM 99.7% | [16]; at 100.0 µM 98% | [1]; at 11.0 µM 79% | [1]; at 33.0 µM 99% | [1]; at 100.0 µM 99% | [2]; at 11.0 µM 84% | [2]; at 33.0 µM 99% | [2]; at 100.0 µM 99% | [3]; at 11.0 µM 83% | [3]; at 33.0 µM 99% | [3]; at 100.0 µM 99% | [4]; [18] 99% | [4]; at 50.0 µM 85% | [5]; at 11.0 µM 83% | [5]; at 33.0 µM 99% | [5]; at 100.0 µM 98%
inactive: [6]; at 1.2 µM 3% | [6]; at 3.7 µM 16% | [6]; at 11.0 µM 67% | [7]; at 1.2 µM -2% | [7]; at 3.7 µM 8% | [7]; at 11.0 µM 42% | [8]; at 1.2 µM 4% | [8]; at 3.7 µM 24% | [8]; at 11.0 µM 61% | [9]; at 1.2 µM 1% | [9]; at 3.7 µM 17% | [10]; at 1.2 µM 3% | [10]; at 3.7 µM 19% | [10]; [17] 26% | [11]; at 1.2 µM 6% | [11]; at 3.7 µM 23% | [11]; [17] 36% | [12]; at 1.2 µM 5% | [12]; at 3.7 µM 18% | [13]; [17] 36% | [14]; at 1.2 µM -3% | [14]; at 3.7 µM 5% | [14]; at 11.0 µM 60% | [15]; [17] 14% | [16]; at 1.2 µM -7% | [16]; at 3.7 µM 0% | [16]; [17] 14% | [1]; at 1.2 µM -3% | [1]; at 3.7 µM 12% | [2]; at 1.2 µM 7% | [2]; at 3.7 µM 18% | [3]; at 1.2 µM 7% | [3]; at 3.7 µM 25% | [4]; [17] 28% | [5]; at 1.2 µM 8% | [5]; at 3.7 µM 23%

CC1CN(/N=C\c2ccc([N+](=O)[O-])o2)C(=O)O1 (centres undefined)
active: [10]; at 50.0 µM 75.7% | [10]; at 100.0 µM 72% | [13]; [18] 83% | [13]; at 50.0 µM 86.1% | [3]; at 100.0 µM 87% | [4]; [18] 71% | [4]; at 50.0 µM 85.8% | [5]; at 1.2 µM 78% | [5]; at 3.7 µM 85% | [5]; at 11.0 µM 88% | [5]; at 33.0 µM 93% | [5]; at 100.0 µM 97%
inactive: [6]; at 1.2 µM 1% | [6]; at 3.7 µM 3% | [6]; at 11.0 µM 9% | [6]; at 33.0 µM 19% | [6]; at 100.0 µM 59% | [7]; at 1.2 µM -2% | [7]; at 3.7 µM -2% | [7]; at 11.0 µM -2% | [7]; at 33.0 µM 1% | [7]; at 100.0 µM 10% | [8]; at 1.2 µM 0% | [8]; at 3.7 µM -1% | [8]; at 11.0 µM 4% | [8]; at 33.0 µM 15% | [8]; at 100.0 µM 48% | [9]; at 1.2 µM -1% | [9]; at 3.7 µM -1% | [9]; at 11.0 µM -1% | [9]; at 33.0 µM -1% | [9]; at 100.0 µM 9% | [10]; at 1.2 µM 9% | [10]; at 3.7 µM 46% | [10]; [17] 8% | [10]; at 11.0 µM 32% | [10]; at 33.0 µM 24% | [10]; [18] 53% | [11]; at 1.2 µM 2% | [11]; at 3.7 µM 4% | [11]; [17] -25% | [11]; at 11.0 µM 6% | [11]; at 33.0 µM 12% | [11]; [18] 46% | [11]; at 50.0 µM 20.6% | [11]; at 100.0 µM 45% | [12]; at 1.2 µM 0% | [12]; at 3.7 µM -3% | [12]; at 11.0 µM -2% | [12]; at 33.0 µM 10% | [12]; at 100.0 µM 47% | [13]; [17] 27% | [14]; at 1.2 µM -7% | [14]; at 3.7 µM -6% | [14]; at 11.0 µM -3% | [14]; at 33.0 µM -7% | [14]; at 100.0 µM -6% | [15]; [17] -3% | [15]; [18] 45% | [15]; at 50.0 µM 18.9% | [16]; at 1.2 µM -1% | [16]; at 3.7 µM 3% | [16]; [17] -8% | [16]; at 11.0 µM 0% | [16]; at 33.0 µM 2% | [16]; [18] 14% | [16]; at 50.0 µM 14.1% | [16]; at 100.0 µM 9% | [1]; at 1.2 µM -3% | [1]; at 3.7 µM 6% | [1]; at 11.0 µM -3% | [1]; at 33.0 µM -1% | [1]; at 100.0 µM 18% | [2]; at 1.2 µM 0% | [2]; at 3.7 µM -2% | [2]; at 11.0 µM -1% | [2]; at 33.0 µM 3% | [2]; at 100.0 µM 16% | [3]; at 1.2 µM 7% | [3]; at 3.7 µM 11% | [3]; at 11.0 µM 27% | [3]; at 33.0 µM 56% | [4]; [17] 18%

Reference: PubChem BioAssay (NCI)
